# In PubChem BioAssay (Tox21):
# Where “and” joins values, the source holds several entries; their conditions need not be identical. Identical values can stand only once. Results filed as inconclusive are left out. A call without a number means that no potency is given here. Where a structure was tested more than once in an assay, its records may differ in their call. Calls of active or inactive are those of the source. Unless noted, the call rests on the fitted dose curve; in most records, active means well fitted curve in the direction sought with a large enough effect in the repeat runs; inconclusive means weak or mixed curves; inactive means no such curve, though single readings can be large; an effect the other way counts as inactive or inconclusive.
# Experiments:
# [1] = target: Luciferin 4-monooxygenase (Photinus pyralis) (UniProt P08659); assay: qHTS assay to identify small molecule inhibitors of firefly luciferase (AID 1224835); further: nearly all actives have a fitted effect of over 25% in size; further: potency means the concentration at half of the fitted maximal effect
# Procedure, shortened: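 Quantitative HTS format; KM concentrations of both substrates. Purified P. pyralis FLuc activity quantified from luminescence images.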
# [2] = qHTS assay to identify small molecule antagonists of the constitutive androstane receptor (CAR) signaling pathway - cell viability counter screen (AID 1224837); further: nearly all actives have a fitted effect of over 45% in size
# Procedure, shortened: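 To flag cytotoxic false antagonists, HepG2 hCAR/CYP2B6-2.2kb cells were treated 23 hr with 15-concentration compound series and 50 nM CITCO at 37 C/5% CO2; CellTiter-Fluor fluorescence was the measured end point.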
# [3] = qHTS assay to identify small molecule antagonists of the estrogen related receptor signaling pathway with the pleiotropic PPARgamma coactivator (PGC) from Tox21 10K library - cell viability counter screen (AID 1224840; active means well fitted cell-killing curve with a large enough effect in the repeat runs, not every such curve was filed as active; further: nearly all actives have a fitted effect of over 40% in size; further: potency means the concentration at half of the fitted maximal effect)
# Procedure, shortened: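 Seeded PGC/ERR cells (2,000/well, 6 h, 37 C/5% CO2) get compound by pin tool; 17.5 h incubation at 37 C; CellTiter-Fluor added, 30 min, fluorescence measured.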
# [4] = qHTS assay to identify small molecule antagonists of the estrogen related receptor signaling pathway with the pleiotropic PPARgamma coactivator (PGC) from Tox21 10K library (AID 1224841; call rule not given here; further: actives are mostly falling curves and most rising ones were filed inactive; nearly all actives have a fitted effect of over 50% in size; further: potency means the concentration at half of the fitted maximal effect)
# Procedure, shortened: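 Test chemicals dissolved in DMSO were applied to pre-incubated (6 h) PGC/ERR cells at 2,000 cells/well for an 18 h, 37 C treatment; reporter luminescence was then read using One-Glo.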
# [5] = qHTS assay to identify small molecule agonists of the estrogen related receptor signaling pathway with the pleiotropic PPARgamma coactivator (PGC) from Tox21 10K library (AID 1224842); further: nearly all actives have a fitted effect of over 15% in size
# Procedure, shortened: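 PGC/ERR reporter cells (NTP line) were seeded 2,000 per well, rested 6 h at 37 C/5% CO2, then pin-dosed with compounds in DMSO for 18 h at 37 C; luciferase read by One-Glo luminescence after 30 min at room temperature.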
# [6] = qHTS assay to identify small molecule agonists of the hypoxia (HIF-1) signaling pathway - cell viability counter screen (AID 1224844; calls by dose curve; further: nearly all actives have a fitted effect of over 50% in size; further: potency means the concentration at half of the fitted maximal effect)
# Procedure, shortened: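 HRE-bla ME-180; 0.5% dFBS; cpd 17 h, 37C, 5% CO2; CellTiter-Glo lum., 30 min RT, post-FRET read, same wells.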
# [7] = qHTS assay to identify small molecule agonists of H2AX (AID 1224845; active means well fitted activation curve with a large enough effect in the signal ratio in the repeat runs, not every such curve was filed as active; the % refers to the signal ratio)
# Procedure, shortened: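 Wild-type CHO-K1 cells plated overnight, then exposed 3 hr at 37C to compounds at 15 concentrations (0.76% DMSO). Lysed, then HTRF anti-pH2AX(S139)-cryptate/anti-H2AX-d2 detection after 24 hr at room temperature; emissions 665 and 620 nm.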
# [8] = qHTS assay to identify small molecule agonists of the hypoxia (HIF-1) signaling pathway (AID 1224846; active means well fitted activation curve with a large enough effect in the signal ratio in the repeat runs, not every such curve was filed as active; the % refers to the signal ratio)
# Procedure, shortened: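 Reporter induction in HRE-bla ME-180 cells is taken as agonism: cells sit 5 hrs after plating, receive compounds or DMSO only, incubate 17 hrs at 37C under 5% CO2, and are loaded with CCF4-AM for beta-lactamase FRET measurement.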
# [9] = qHTS assay to identify small molecule antagonists of the estrogen related receptor (ERR) signaling pathway from Tox21 library (AID 1224848); further: nearly all actives have a fitted effect of over 50% in size; further: potency means the concentration at half of the fitted maximal effect
# Procedure, shortened: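 First, 2,000 ERR cells per well were plated and held 6 h at 37 C/5% CO2. Next, compounds in DMSO were pinned in and left 18 h at 37 C. Finally, ONE-Glo was added and luminescence read after 30 min at room temperature.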
# [10] = qHTS assay to identify small molecule agonists of the estrogen related receptor (ERR) signaling pathway from Tox21 library (AID 1224849; calls by dose curve; further: nearly all actives have a fitted effect of over 15% in size); conditions: ERR reporter cell line, ONE-Glo luciferase, 18 h
# Procedure, shortened: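 Tox21 compounds tested for ERR agonism in an NTP reporter cell line: 18 h treatment at 37 C, then ONE-Glo luminescence.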
# [11] = qHTS RealTime-Glo MT Cell Viability Assay in HepG2 cells - 24 hour (AID 1224867); further: nearly all actives have a fitted effect of over 50% in size
# Procedure, shortened: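 Viability was tracked continuously by NanoLuc luminescence from prosubstrate reduced by living HepG2 cells, at successive time points over 40 h of compound exposure. Cells with reagent were preincubated 5 h at 37 °C before compound addition.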
# [12] = qHTS RealTime-Glo MT Cell Viability Assay in HEK293 cells - 32 hour (AID 1224868); further: nearly all actives have a fitted effect of over 50% in size; further: potency means the concentration at half of the fitted maximal effect
# Procedure, shortened: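 Viability tracked continuously by luminescence as live cells reduce a prosubstrate for NanoLuc; HEK293 cells preincubated 5 h, compound-treated at 37 C, and read at 0, 8, 16, 24, 32 and 40 h.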
# [13] = A CellTox Green Cytotoxicity Assay to monitor cytotoxicity in HEK293 cells - 0 hour (AID 1224869); further: nearly all actives have a fitted effect of over 50% in size
# Procedure, shortened: (§1)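 Tox21 screen in HEK293: membrane-impermeant cyanine dye fluoresces on binding dead-cell DNA; compound pinned 5 h post-seeding, plates held at 37 C, signal read repeatedly through 40 h.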
# [14] = qHTS RealTime-Glo MT Cell Viability Assay in HepG2 cells - 40 hour (AID 1224870); further: nearly all actives have a fitted effect of over 50% in size
# Procedure, shortened: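 HepG2 cells mixed with RealTime-Glo MT reagents (NanoLuc plus cell-permeant prosubstrate) were seeded at 600 cells/well, incubated 5 h at 37 C/5% CO2, then pinned with compounds in DMSO; nonlytic luminescence tracked viability during 40 h treatment.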
# [15] = A CellTox Green Cytotoxicity Assay to monitor cytotoxicity in HEK293 cells - 40 hour (AID 1224871); further: nearly all actives have a fitted effect of over 45% in size; further: potency means the concentration at half of the fitted maximal effect
# Procedure, shortened: as §1
# [16] = target: Thyrotropin receptor (Homo sapiens) (UniProt P16473); assay: qHTS assay to identify small molecule agonists of the thyroid stimulating hormone receptor (TSHR) signaling pathway (AID 1224843; calls by dose curve; further: nearly all actives have a fitted effect of over 45% in size)
# Procedure, shortened: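 Compounds are titrated over 15 concentrations, in triplicate, onto TSHR-HEK293 cells seeded at 800/well. Plates sit 30 min at room temperature before cAMP-d2 and anti-cAMP cryptate are added; signal is read after a further hour.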
# [17] = target: Nuclear receptor subfamily 1 group I member 3 (Homo sapiens) (UniProt Q14994); assay: qHTS assay to identify small molecule antagonists of the constitutive androstane receptor (CAR) signaling pathway (AID 1224838);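 further: HepG2 cells stably expressing hCAR with CYP2B6 luciferase reporter stimulated by CITCO; nearly all actives have a fitted effect of over 40% in size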
# Procedure, shortened: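 Human hepatoma HepG2 cells expressing hCAR and a CYP2B6 promoter (2.2 kb) luciferase construct; compound titration (15 points) with 50 nM CITCO final, 24 h at 37 C/5% CO2; luminescence via ONE-Glo after 30 min at room temperature.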
# [18] = target: Nuclear receptor subfamily 1 group I member 3 (Homo sapiens) (UniProt Q14994); assay: qHTS assay to identify small molecule agonists of the constitutive androstane receptor (CAR) signaling pathway (AID 1224839); further: nearly all actives have a fitted effect of over 15% in size; further: potency means the concentration at half of the fitted maximal effect;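 on activation: HepG2 cells stably carrying human CAR and a CYP2B6 luciferase reporter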
# Procedure, shortened: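 Stable hCAR/CYP2B6-2.2kb HepG2 line in DMEM with 10% FBS; compounds (15 concentrations) and 0.75 uM PK11195 final, 24 h at 37 C/5% CO2, then ONE-Glo luminescence after 30 min.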
# [19] = qHTS assay to identify small molecule agonists of H2AX - cell viability counter screen (AID 1224847; calls by dose curve; further: top concentration of the series differs between compounds; nearly all actives have a fitted effect of over 30% in size)
# Procedure, shortened: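 Viability of CHO-K1 (wild type) cells after 3 hr compound exposure was measured by CellTiter-Glo luminescence.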
# [20] = qHTS assay to identify small molecule agonists of the constitutive androstane receptor (CAR) signaling pathway - cell viability counter screen (AID 1224836); further: nearly all actives have a fitted effect of over 45% in size
# Procedure, shortened: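 Fluorescence from CellTiter-Fluor indicates live cells after 23 h exposure. The human hepatoma line expresses hCAR and a CYP2B6-2.2kb reporter. Incubation medium contains 0.75 uM PK11195 (final).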
# Sequence of Nuclear receptor subfamily 1 group I member 3 (Homo sapiens) (Q14994 whole entry, looked up): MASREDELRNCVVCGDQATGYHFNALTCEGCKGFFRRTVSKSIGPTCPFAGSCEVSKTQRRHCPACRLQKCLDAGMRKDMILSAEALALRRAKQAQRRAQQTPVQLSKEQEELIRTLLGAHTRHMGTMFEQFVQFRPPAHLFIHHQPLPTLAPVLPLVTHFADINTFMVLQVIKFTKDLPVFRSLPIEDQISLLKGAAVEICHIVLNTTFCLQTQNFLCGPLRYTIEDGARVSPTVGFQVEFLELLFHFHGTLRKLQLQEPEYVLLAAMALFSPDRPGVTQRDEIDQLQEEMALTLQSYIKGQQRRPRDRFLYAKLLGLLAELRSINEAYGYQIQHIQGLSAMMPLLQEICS
# Sequence of Luciferin 4-monooxygenase (Photinus pyralis) (P08659 whole entry, looked up): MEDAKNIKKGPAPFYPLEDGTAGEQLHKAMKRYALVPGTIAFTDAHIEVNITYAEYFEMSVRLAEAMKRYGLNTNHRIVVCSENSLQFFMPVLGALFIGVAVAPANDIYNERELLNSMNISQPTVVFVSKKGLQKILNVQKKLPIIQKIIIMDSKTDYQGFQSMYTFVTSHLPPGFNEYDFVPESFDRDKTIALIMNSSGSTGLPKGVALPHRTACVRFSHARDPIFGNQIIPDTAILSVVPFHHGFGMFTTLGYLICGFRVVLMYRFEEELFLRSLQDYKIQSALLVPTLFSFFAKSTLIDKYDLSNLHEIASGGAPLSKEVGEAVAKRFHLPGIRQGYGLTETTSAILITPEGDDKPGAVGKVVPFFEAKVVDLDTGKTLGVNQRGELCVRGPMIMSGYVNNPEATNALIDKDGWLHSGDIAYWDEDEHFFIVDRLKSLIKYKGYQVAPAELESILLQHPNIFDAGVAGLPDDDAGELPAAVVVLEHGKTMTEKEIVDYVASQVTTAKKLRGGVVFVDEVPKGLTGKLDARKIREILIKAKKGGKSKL
# Sequence of Thyrotropin receptor (Homo sapiens) (P16473 whole entry, looked up): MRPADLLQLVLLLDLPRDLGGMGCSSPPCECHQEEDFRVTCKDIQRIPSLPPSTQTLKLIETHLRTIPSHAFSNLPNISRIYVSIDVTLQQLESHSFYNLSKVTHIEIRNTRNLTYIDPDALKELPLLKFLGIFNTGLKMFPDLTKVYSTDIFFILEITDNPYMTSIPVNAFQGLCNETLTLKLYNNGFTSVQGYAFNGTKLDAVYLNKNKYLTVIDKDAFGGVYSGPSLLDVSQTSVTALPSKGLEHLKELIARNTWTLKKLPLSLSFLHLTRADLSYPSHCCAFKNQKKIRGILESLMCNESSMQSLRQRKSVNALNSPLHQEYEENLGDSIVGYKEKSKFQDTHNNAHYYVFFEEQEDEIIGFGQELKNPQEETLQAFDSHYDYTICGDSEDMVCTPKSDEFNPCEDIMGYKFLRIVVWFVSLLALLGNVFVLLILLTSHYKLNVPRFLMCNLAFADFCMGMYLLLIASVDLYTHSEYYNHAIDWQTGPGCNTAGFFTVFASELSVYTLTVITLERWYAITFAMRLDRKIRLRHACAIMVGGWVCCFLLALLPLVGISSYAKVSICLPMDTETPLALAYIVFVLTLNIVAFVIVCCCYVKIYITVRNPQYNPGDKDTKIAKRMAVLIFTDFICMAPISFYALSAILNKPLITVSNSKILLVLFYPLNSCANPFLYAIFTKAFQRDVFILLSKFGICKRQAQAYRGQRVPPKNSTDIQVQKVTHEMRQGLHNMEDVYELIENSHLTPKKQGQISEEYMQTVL
smiles,measurement,setting,value
COC(=O)C1CCC(C(=O)OC)CC1 (stereo not drawn),Potency,[1],inactive
same,Potency,[2],inactive
same,Potency,[3],inactive
same,Potency,[4],inactive
same,Potency,[5],inactive
same,Potency,[6],inactive
same,Potency,[7],inactive
same,outcome,[8],inactive
same,Potency,[9],inactive
same,"activity change, positive = activation",[10]; at 92.4 µM (top of the series),0.483% (inactive) and 7.26% (inactive) and 4.66% (inactive)
same,outcome,[11],inactive
same,Potency,[12],inactive
same,Potency,[13],inactive
same,outcome,[14],inactive
same,Potency,[15],inactive
O=C(O)Cc1cccc2ccccc12,Potency,[1],inactive
same,Potency,[2],inactive
same,Potency,[3],inactive
same,Potency,[16],inactive
same,Potency,[6],inactive and 4.36 µM (active)
same,Potency,[7],inactive
same,outcome,[11],inactive
same,Potency,[12],inactive
same,Potency,[13],inactive
same,outcome,[14],inactive
same,Potency,[15],inactive
NC(=O)N/N=C/c1ccc([N+](=O)[O-])o1,Potency,[1],inactive
same,Potency,[17],inactive
same,Potency,[18],inactive
same,Potency,[3],inactive
same,Potency,[4],24.3 µM (active) and inactive
same,Potency,[5],inactive
same,Potency,[6],inactive
same,Potency,[7],inactive
same,Potency,[9],inactive and 48.6 µM (active)
same,"activity change, positive = activation",[10]; at 42.5 µM (top of the series),-13.7% (inactive)
same,"activity change, positive = activation",[10]; at 92.4 µM (top of the series),-3.25% (inactive) and -34% (inactive)
same,outcome,[11],inactive
same,Potency,[12],inactive
same,Potency,[13],inactive
same,outcome,[14],inactive
same,Potency,[15],inactive
C[C@]12CC[C@@H]3c4ccc(O)cc4CC[C@H]3[C@@H]1CCC2=O,Potency,[2],inactive
same,Potency,[3],inactive
same,Potency,[6],inactive
same,Potency,[7],inactive
same,Potency,[19],inactive
same,outcome,[11],inactive
same,Potency,[13],inactive
same,outcome,[14],inactive
same,Potency,[15],49 µM (active) and inactive
C/C=C/c1ccc(O)c(OC)c1,Potency,[1],inactive
same,Potency,[2],inactive
same,Potency,[17],inactive
same,Potency,[18],inactive
same,Potency,[3],inactive
same,Potency,[6],inactive
same,Potency,[7],inactive
same,outcome,[8],inactive
same,outcome,[11],inactive
same,Potency,[12],inactive
same,Potency,[13],inactive
same,outcome,[14],inactive
same,Potency,[15],inactive
O=[N+]([O-])c1ccc(O)cc1,Potency,[1],inactive
same,Potency,[17],inactive
same,Potency,[18],inactive
same,Potency,[3],30.6 µM (active)
same,Potency,[6],inactive
same,Potency,[7],inactive
same,Potency,[19],inactive
same,outcome,[11],inactive
same,Potency,[12],inactive
same,Potency,[13],inactive
same,outcome,[14],inactive
same,Potency,[15],inactive
NC(=O)N1c2ccccc2C=Cc2ccccc21,Potency,[1],inactive
same,Potency,[2],inactive
same,Potency,[17],inactive
same,Potency,[18],inactive
same,Potency,[3],inactive
same,Potency,[6],inactive
same,Potency,[7],inactive
same,Potency,[19],inactive
same,outcome,[11],inactive
same,Potency,[12],inactive
same,Potency,[13],inactive
same,outcome,[14],inactive
same,Potency,[15],inactive
NCCNc1cccc2ccccc12,Potency,[1],inactive
same,Potency,[2],inactive
same,Potency,[17],inactive
same,Potency,[18],inactive
same,Potency,[3],inactive
same,Potency,[6],inactive
same,Potency,[7],inactive
same,outcome,[11],inactive
same,Potency,[12],54.9 µM (active) and 53.6 µM (active) and inactive
same,Potency,[13],inactive
same,outcome,[14],inactive
same,Potency,[15],inactive
CC(C)=CCC/C(C)=C/CO,Potency,[1],inactive
same,Potency,[2],inactive
same,Potency,[3],inactive
same,Potency,[6],inactive
same,Potency,[7],inactive
same,Potency,[19],inactive
same,outcome,[11],inactive
same,Potency,[12],inactive
same,Potency,[13],inactive
same,outcome,[14],inactive
same,Potency,[15],inactive
CCn1cc(C(=O)O)c(=O)c2ccc(C)nc21,Potency,[1],inactive
same,Potency,[2],inactive
same,Potency,[16],inactive
same,Potency,[6],inactive
same,Potency,[7],inactive
same,outcome,[11],inactive
same,Potency,[12],inactive
same,Potency,[13],inactive
same,outcome,[14],inactive
same,Potency,[15],inactive
COC(=O)c1ccc(O)cc1,Potency,[1],inactive
same,Potency,[2],inactive
same,Potency,[3],inactive
same,Potency,[16],inactive
same,Potency,[6],inactive
same,Potency,[7],inactive
same,outcome,[8],inactive
same,Potency,[19],inactive
same,Potency,[13],inactive
same,Potency,[15],inactive
CN/C(=C\[N+](=O)[O-])NCCSCc1ccc(CN(C)C)o1,Potency,[1],inactive
same,Potency,[2],inactive
same,Potency,[17],inactive
same,Potency,[18],inactive
same,Potency,[3],inactive
same,Potency,[6],inactive
same,Potency,[7],inactive
same,Potency,[19],inactive
same,outcome,[11],inactive
same,Potency,[12],inactive
same,Potency,[13],inactive
same,outcome,[14],inactive
same,Potency,[15],inactive
Nc1ccc(N=Nc2ccccc2)c(N)n1,Potency,[1],8.99 µM (active) and 7.96 µM (active) and 7.76 µM (active)
same,Potency,[17],inactive
same,Potency,[18],24.5 µM (active) and 9.69 µM (active) and 5.96 µM (active)
same,Potency,[3],38.6 µM (active)
same,Potency,[6],inactive
same,outcome,[11],inactive
same,Potency,[12],43.9 µM (active) and 24.5 µM (active)
same,Potency,[13],inactive
same,outcome,[14],inactive
same,Potency,[15],inactive
COc1cc(C=O)ccc1O,Potency,[1],inactive
same,Potency,[2],inactive
same,Potency,[17],inactive
same,Potency,[18],inactive
same,Potency,[3],inactive
same,Potency,[6],inactive
same,Potency,[7],inactive
same,outcome,[8],inactive
same,outcome,[11],inactive
same,Potency,[12],inactive
same,Potency,[13],inactive
same,outcome,[14],inactive
same,Potency,[15],inactive
CCOCCO,Potency,[1],inactive
same,Potency,[2],inactive
same,Potency,[17],inactive
same,Potency,[18],inactive
same,Potency,[3],inactive
same,Potency,[6],inactive
same,Potency,[7],inactive
same,Potency,[19],inactive
same,outcome,[11],inactive
same,Potency,[12],inactive
same,Potency,[13],inactive
same,outcome,[14],inactive
same,Potency,[15],inactive
CCc1cc(C(N)=S)ccn1,Potency,[20],inactive
same,Potency,[2],inactive
same,Potency,[3],inactive
same,Potency,[16],inactive
same,Potency,[6],inactive
same,Potency,[7],inactive
same,Potency,[19],inactive
same,outcome,[11],inactive
same,Potency,[12],inactive
same,Potency,[13],inactive
same,outcome,[14],inactive
same,Potency,[15],inactive
